{"source": "the supplement of paper PMC10811239", "data": [{"tested_on": "LEGO organoid PT (PTEN-/-; TP53-/-)", "assay": "bioluminescence (viable cell) signal fold change after vs before treatment, normalised to DMSO (ratio); higher = more tumour cell growth / less inhibition", "conditions": "10 µM; treatment time 6 days", "experimental": "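Luc2-labelled iPSC-derived glioblastoma-like organoids (LEGOs, genotypes PT = PTEN-/-;TP53-/-, PTCC = plus CDKN2A/B-/-, PTN = plus NF1-/-) were treated with 10 uM drug for 6 days (applied every other day) at 37 C. Bioluminescence imaging was done before treatment and 2 days after the last dose. BLI signals were normalised to the DMSO control on the same day and then to the pre-treatment signal (N=3).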", "values": [{"smiles": "Nc1ncnc2c1ncn2[C@@H]1O[C@H](CO)[C@@H](O)[C@H]1OP(=O)(O)O", "note": "[Adenosine-2'-monophosphate]", "bioluminescence": 1.31}, {"smiles": "Cc1cn([C@H]2C[C@H](N=[N+]=[N-])[C@@H](CO)O2)c(=O)[nH]c1=O", "note": "[Zidovudine]", "bioluminescence": 5.37}, {"smiles": "CC(C)(C)c1cc(C(C)(C)C)c(NC(=O)c2c[nH]c3ccccc3c2=O)cc1O", "note": "[Ivacaftor]", "bioluminescence": 0.378}, {"smiles": "C[C@@H]1O[C@]2(CS1)CN1CCC2CC1.C[C@@H]1O[C@]2(CS1)CN1CCC2CC1.Cl.Cl.O", "note": "[Cevimeline hydrochloride hemihydrate]", "bioluminescence": 0.884}, {"smiles": "O.O.O.O.[Li][O]C(=O)CC(O)(CC(=O)[O][Li])C(=O)[O][Li]", "note": "[Lithium citrate tetrahydrate]", "bioluminescence": 1.01}, {"smiles": "CCCCCCCCCC(=O)OCCN1CCN(CCCN2c3ccccc3Sc3ccc(C(F)(F)F)cc32)CC1", "note": "[Fluphenazine decanoate]", "bioluminescence": 0.875}, {"smiles": "CCc1nc(N)nc(N)c1-c1ccc(Cl)cc1", "note": "[Pyrimethamine]", "bioluminescence": 0.65}, {"smiles": "C#Cc1cccc(Nc2ncnc3cc(OCCOC)c(OCCOC)cc23)c1.Cl", "note": "[Erlotinib hydrochloride]", "bioluminescence": 1.53}, {"smiles": "CC/C(=C(\\c1ccccc1)c1ccc(OCCN(C)C)cc1)c1ccccc1", "note": "[Tamoxifen]", "bioluminescence": 0.646}, {"smiles": "CO/N=C(\\C(=O)N[C@@H]1C(=O)N2C(C(=O)[O-])=C(COC(C)=O)CS[C@H]12)c1csc(N)n1.[Na+]", "note": "[Cefotaxime sodium]", "bioluminescence": 0.745}, {"smiles": "S=c1nc[nH]c2nc[nH]c12", "note": "[Mercaptopurine]", "bioluminescence": 4.23}, {"smiles": "CS(=O)(=O)CCNCc1ccc(-c2ccc3ncnc(Nc4ccc(OCc5cccc(F)c5)c(Cl)c4)c3c2)o1", "note": "[Lapatinib]", "bioluminescence": 1.62}, {"smiles": "Cl.Clc1cccc(Cl)c1NC1=NCCN1", "note": "[Clonidine hydrochloride]", "bioluminescence": 1.1}, {"smiles": "CCc1cccc2c3c([nH]c12)C(CC)(CC(=O)O)OCC3", "note": "(stereo not given) [Etodolac]", "bioluminescence": 1}, {"smiles": "CCCN(CCC)S(=O)(=O)c1ccc(C(=O)O)cc1", "note": "[Probenecid]", "bioluminescence": 3.62}, {"smiles": "CC[C@@]1(O)C(=O)OCc2c1cc1n(c2=O)Cc2cc3c(CN(C)C)c(O)ccc3nc2-1.Cl", "note": "[Topotecan hydrochloride]", "bioluminescence": 1.39}, {"smiles": "Cc1cc2c(s1)Nc1ccccc1N=C2N1CCN(C)CC1", "note": "[Olanzapine]", "bioluminescence": 1.17}, {"smiles": "CN(C)C(=N)NC(=N)N.Cl", "note": "[Metformin hydrochloride]", "bioluminescence": 2.55}, {"smiles": "CN(C)CCCN1c2ccccc2CCc2ccccc21.Cl", "note": "[Imipramine hydrochloride]", "bioluminescence": 0.921}, {"smiles": "Cl.Nc1c2c(nc3ccccc13)CCCC2.O", "note": "[Tacrine hydrochloride hydrate]", "bioluminescence": 0.719}, {"smiles": "Nc1ccn([C@@H]2CS[C@H](CO)O2)c(=O)n1", "note": "[Lamivudine]", "bioluminescence": 0.906}, {"smiles": "C[C@H]1C[C@@H]2[C@H]([C@@H](O)C[C@@]3(C)[C@H]2CC[C@]3(O)C(=O)CO)[C@@]2(C)C=CC(=O)C=C12", "note": "[Methylprednisolone]", "bioluminescence": 1.3}, {"smiles": "CC(C)NCC(O)COc1cccc2ccccc12.Cl", "note": "(stereo not given) [Propranolol hydrochloride]", "bioluminescence": 1.03}, {"smiles": "Cl.OC[C@H]1NC[C@H](O)[C@@H](O)[C@H]1O", "note": "[Migalastat hydrochloride]", "bioluminescence": 0.868}, {"smiles": "C/C=C(/C)C(=O)O[C@H]1C(C)=C[C@]23C(=O)[C@@H](C=C(CO)[C@@H](O)[C@]12O)[C@H]1[C@@H](C[C@H]3C)C1(C)C", "note": "[Ingenol Mebutate]", "bioluminescence": 0.841}, {"smiles": "CC(=O)O.Cc1c(-c2ccc(O)cc2)n(Cc2ccc(OCCN3CCCCCC3)cc2)c2ccc(O)cc12", "note": "[Bazedoxifene acetate]", "bioluminescence": 0.897}, {"smiles": "CCN(CC)CC(=O)Nc1c(C)cccc1C.Cl", "note": "[Lidocaine hydrochloride]", "bioluminescence": 1.49}, {"smiles": "CCc1nn(CCCN2CCN(c3cccc(Cl)c3)CC2)c(=O)n1CCOc1ccccc1.Cl", "note": "[Nefazodone hydrochloride]", "bioluminescence": 1.4}, {"smiles": "O=C(CCCCCCC(=O)Nc1ccccc1)NO", "note": "[Vorinostat]", "bioluminescence": 1.13}, {"smiles": "NC(=O)c1ncn([C@@H]2O[C@H](CO)[C@@H](O)[C@H]2O)n1", "note": "[Ribavirin]", "bioluminescence": 0.826}, {"smiles": "Cl.N=C1CCCN1Cc1[nH]c(=O)[nH]c(=O)c1Cl", "note": "[Tipiracil hydrochloride]", "bioluminescence": 0.741}, {"smiles": "O=NN(CCCl)C(=O)NC1CCCCC1", "note": "[Lomustine]", "bioluminescence": 2.59}, {"smiles": "CCC(CC)O[C@@H]1C=C(C(=O)O)C[C@H](N)[C@H]1NC(C)=O", "note": "[Oseltamivir acid]", "bioluminescence": 0.803}, {"smiles": "CO/N=C(\\C(=O)N[C@@H]1C(=O)N2C(C(=O)[O-])=C(C[N+]3(C)CCCC3)CS[C@H]12)c1csc(N)n1.Cl.Cl.O", "note": "[Cefepime Dihydrochloride Monohydrate]", "bioluminescence": 1.05}, {"smiles": "COc1ccccc1OCC(O)COC(N)=O", "note": "(stereo not given) [Methocarbamol]", "bioluminescence": 0.829}, {"smiles": "CC(C)Nc1cccnc1N1CCN(C(=O)c2cc3cc(NS(C)(=O)=O)ccc3[nH]2)CC1.CS(=O)(=O)O", "note": "[Delavirdine mesylate]", "bioluminescence": 0.826}, {"smiles": "CNCCCC1c2ccccc2C=Cc2ccccc21.Cl", "note": "[Protriptyline hydrochloride]", "bioluminescence": 0.749}, {"smiles": "CS(=O)(=O)CCNCc1ccc(-c2ccc3ncnc(Nc4ccc(OCc5cccc(F)c5)c(Cl)c4)c3c2)o1.Cc1ccc(S(=O)(=O)O)cc1.Cc1ccc(S(=O)(=O)O)cc1", "note": "[Lapatinib Ditosylate]", "bioluminescence": 1.34}, {"smiles": "CO[C@@H]1[C@H](N(C)C(=O)c2ccccc2)C[C@H]2O[C@]1(C)n1c3ccccc3c3c4c(c5c6ccccc6n2c5c31)C(=O)NC4", "note": "[Midostaurin]", "bioluminescence": 0.527}, {"smiles": "CC(=O)NCCCS(=O)(=O)[O-].CC(=O)NCCCS(=O)(=O)[O-].[Ca+2]", "note": "[Acamprosate calcium]", "bioluminescence": 2.61}]}]}
